Some test systems named below: BT-549 breast; MDA-MB-435 melanoma; SW-620 colon; MCF7 breast; HCT-116 colon; HCC-2998 colon; KM12 colon.
What all share (experiment): NCI-60 one-dose screen, 48 h (100 = growth as untreated, 0 = no growth, -100 = all killed)
Common to all, as to conditions: 10 µM

Each structure is given as a SMILES string. This is part of a sample that, as a whole, favours compounds with a hit. Of some 83,000 tested, about 20% had one in any assay.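 Values shown are percent growth following 48 h exposure of cells in 96-well plates to a single concentration of compound; below 10 was considered active.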 Unmarked numbers belong to inactive results. Active and inactive are the calls of the source.

Consider `CN1CCC(CNc2cc(C3(C(=O)Nc4cc(C(=O)Nc5ccc(Cl)c(C(F)(F)F)c5)ccc4F)CC3)ncn2)CC1`, for which the growth in the assay on BT-549 breast was 52.5%; in the assay with MDA-MB-435 melanoma it was -53.1% (active); in the assay on SW-620 colon, -9.83% (active); with MCF7 breast it was -43% (active); in the assay with HCT-116 colon, 8.41% (active); in the assay with HCC-2998 colon it was 22.8%. Moreover, in the assay on KM12 colon, the growth was 36.1%.
Turning to `COc1cc(C(=O)N2CCN(c3ccccc3OC)CC2)c(N)cc1OCCCN1CCN(c2ccccc2OC)CC1`, the growth in the assay on BT-549 breast was 94.4%; in the assay with MDA-MB-435 melanoma it was 101%; in the assay with SW-620 colon, 90.6%; with MCF7 breast it was 96%; with HCT-116 colon, 81.9%; in the assay on HCC-2998 colon, 101%. Further, the growth in the assay with KM12 colon was 88.4%.
With `COc1ccc(-c2nc3sc(C4CC4)nn3c2/C=C2/C(=O)Nc3ccc(OC)cc32)cc1`, the growth with BT-549 breast is 40.1%; with MDA-MB-435 melanoma it was 61.6%; in the assay with SW-620 colon it was 77.7%; with MCF7 breast, 30.1%; in the assay with HCT-116 colon, 66.3%; with HCC-2998 colon, 104%. The growth in the assay on KM12 colon was 77.8%.
For `CN(C)CC(O)c1ccc2cc(Br)c3ccccc3c2c1` (centres undefined), the growth in the assay on BT-549 breast is 75.8%; in the assay on MDA-MB-435 melanoma, 42.4%; with SW-620 colon it was 63.7%; in the assay with MCF7 breast, 35.1%; in the assay on HCT-116 colon, 41.2%; with HCC-2998 colon, 25.8%. For the same compound, in the assay on KM12 colon, the growth was 48.6%.
Consider `Nc1c(C(=O)Nc2ccccc2)sc2nc3c(cc12)C(O)CCC3` (centres undefined), for which the growth in the assay on BT-549 breast is 66%; with MDA-MB-435 melanoma, -27.2% (active); in the assay with SW-620 colon, 29.6%; in the assay with MCF7 breast, 18.4%; in the assay with HCT-116 colon it was 22%; in the assay on HCC-2998 colon, 17.9%. For the same compound, in the assay with KM12 colon, the growth is 25.8%.
With `c1ccc(CO[C@H]2CO[C@H]3[C@@H]2OC[C@H]3OCc2ccccc2)cc1`, the growth is 104% in the assay with BT-549 breast; 115% in the assay on MDA-MB-435 melanoma; 107% with SW-620 colon; 101% in the assay with MCF7 breast; 105% in the assay on HCT-116 colon; 98% in the assay with HCC-2998 colon. Further, the growth in the assay with KM12 colon was 103%.
For the compound `CC(=O)CSC(C)=O`, the growth in the assay on BT-549 breast was 105%; with MDA-MB-435 melanoma, 96.5%; with SW-620 colon it was 101%; in the assay on MCF7 breast, 93%; with HCT-116 colon, 98%; in the assay with HCC-2998 colon, 110%. Besides, in the assay with KM12 colon, the growth is 107%.
`CCN(CC)CCOc1nc2cc(OC)c(OC)cc2c2c1-c1ccc(OC)cc1C2=O`: the growth in the assay with BT-549 breast was 81.3%; in the assay on MDA-MB-435 melanoma, 86.2%; with SW-620 colon, 45.4%; with MCF7 breast it was 35%; in the assay with HCT-116 colon it was 47.4%; in the assay on HCC-2998 colon, 82.6%. Further, the growth with KM12 colon was 64.7%.
Take `CC(C)(C)c1cc(Br)cc(C(C)(C)C)c1O`: the growth with BT-549 breast is 111%; with MDA-MB-435 melanoma, 95.8%; in the assay with SW-620 colon it was 112%; in the assay on MCF7 breast, 99%; in the assay on HCT-116 colon, 104%; with HCC-2998 colon, 103%. For the same compound, the growth in the assay with KM12 colon is 105%.
In the case of `CCOC(=O)C1(CC(C)C)CCOC1=O` (centres undefined), the growth in the assay with BT-549 breast is 105%; with MDA-MB-435 melanoma, 104%; in the assay with SW-620 colon it was 98.3%; in the assay on MCF7 breast, 93.5%; with HCT-116 colon it was 107%; in the assay with HCC-2998 colon it was 106%. The growth in the assay with KM12 colon was 99.3%.
Consider `Nc1nccc(Nc2ccccc2)n1`, for which the growth is 103% in the assay on BT-549 breast; 107% in the assay on MDA-MB-435 melanoma; 106% in the assay with SW-620 colon; 107% in the assay with MCF7 breast; 109% with HCT-116 colon; 114% in the assay with HCC-2998 colon. For the same compound, in the assay with KM12 colon, the growth is 101%.
As for `Nc1ncn([C@@H]2O[C@H](CO)[C@@H](O)[C@H]2O)c(=O)n1`, the growth in the assay on BT-549 breast is 16.3%; in the assay on MDA-MB-435 melanoma, 16.6%; in the assay with SW-620 colon it was 35.6%; with MCF7 breast, 23.5%; with HCT-116 colon, -31.5% (active); in the assay with HCC-2998 colon, 11.7%. For the same compound, the growth with KM12 colon is 16.6%.
Turning to `COc1ccc(-c2cc(/C=C3\C(=O)Nc4ccc(OC)cc43)[nH]n2)cc1`, the growth in the assay on BT-549 breast was 61.5%; with MDA-MB-435 melanoma, -25.1% (active); with SW-620 colon it was 19.3%; in the assay with MCF7 breast, 7.36% (active); in the assay with HCT-116 colon, 25.3%; with HCC-2998 colon it was 52.8%. Besides, the growth with KM12 colon is 8.99% (active).
As to `Clc1ccc(-c2cn(-c3ccccc3)c(-c3ccccc3)n2)c(Cl)c1`, the growth in the assay on BT-549 breast is -12.7% (active); with MDA-MB-435 melanoma it was -37.2% (active); in the assay with SW-620 colon it was -100% (active); with MCF7 breast it was 5.1% (active); in the assay with HCT-116 colon it was -100% (active); with HCC-2998 colon, 13.7%. Also, the growth with KM12 colon is -88% (active).
On to `CCCCCCCCCCCCCC[n+]1ccc(C(N)=O)cc1`, for which the growth is -50.9% (active) with BT-549 breast; 8.53% (active) in the assay on MDA-MB-435 melanoma; 7.11% (active) with SW-620 colon; 22.8% with MCF7 breast; 6.07% (active) in the assay on HCT-116 colon; 6.43% (active) in the assay on HCC-2998 colon. Besides, in the assay with KM12 colon, the growth was -87.2% (active).
Turning to `COc1ccc(-c2cc(-c3ccc(N(C)C)cc3)c(C#N)c(N3CCCC3)n2)cc1`, the growth with BT-549 breast was 74.4%; with MDA-MB-435 melanoma it was 90.4%; with SW-620 colon, 94.4%; in the assay on MCF7 breast, 103%; with HCT-116 colon it was 67.7%; with HCC-2998 colon, 83.6%. Also, the growth in the assay on KM12 colon is 95.4%.
For `O=c1cc(-c2ccccc2)[nH]n1-c1nc2ccccc2[nH]1`, the growth in the assay with BT-549 breast is 75.8%; in the assay on MDA-MB-435 melanoma, 51.1%; in the assay with SW-620 colon it was 31.6%; with MCF7 breast, 42.7%; in the assay on HCT-116 colon, 32.1%; in the assay with HCC-2998 colon it was 59.3%. In addition, the growth in the assay on KM12 colon was 38%.

The record behind these values is PubChem BioAssay (NCI).
